tim23-1 inh – tim23-1 yeast growth inhibition; S. cerevisiae tim23-1 growth, BacTiter-Glo luminescence, 24 h; inhibition, % at 20 µM; 330,000 tested, 1.3% active; AID 463212;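 active = growth inhibition of the mutant yeast at or above 50%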;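 note: temperature-sensitive mutant grown at 25 °C; plate controls were DMSO-treated mutant yeast for no effect and medium wells lacking yeast for full effect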
Mot1-301 SUMO – inhibitors of SUMOylation pathway: yeast Mot1-301 growth rescue; S. cerevisiae Mot1-301 growth rescue, ATP luminescence, 38.5C; percent above DMSO median, 100 means doubled; growth rescue, % at 18.8 µM; 320,000 tested, 1% active; AID 2716;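 active = every valid replicate shows activation above 250% relative to neutral control wells; inactive = the rest, any valid replicate at or below 250%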;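 note: OY570 slx delta 5 strain wells were the positive control but not used for scaling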
tim10-1 inh – tim10-1 yeast growth inhibition; inhibition, % at 20 µM; AID 463190; 330,000 tested, 2.2% active; S. cerevisiae tim10-1 ts strain growth, BacTiter-Glo, 24 h;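 active = inhibition of at least 40%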;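 note: mutant grown at 25 °C; 0% = DMSO wells with yeast and 100% = wells holding no yeast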
PfHsp90 set2 – growth inhibition of yeast expressing Plasmodium Hsp90; S. cerevisiae expressing PfHsp90, BacTiter-Glo ATP, 48 h; yeast lacking PDR1 and PDR3 efflux regulators; 310,000 tested, 0.32% active; AID 504621; inhibition, % at 9.4 µM;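 active = every replicate shows inhibition above about 80%, whatever the replicate mean, limit read from the data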;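 note: 0% = DMSO neutral controls and 100% = 20 µM radicicol positive controls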
TIM10 inh – growth inhibitors of TIM10 yeast strain; S. cerevisiae TIM10 strain growth, BacTiter-Glo luminescence, 24 h; inhibition, % at 10 µM; 330,000 tested, 1.4% active; AID 463195;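 active = inhibition of 40% or more at the single tested concentration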;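 note: wild-type TIM10 isogenic control strain grown at permissive 25 °C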
tim10-1 confirm – tim10-1 yeast growth inhibition, confirmed. 7,400 tested, 56% active. S. cerevisiae tim10-1 ts strain growth, BacTiter-Glo, 24 h. shares compounds with tim10-1 inh. inhibition, % at 20 µM;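 active = inhibition of yeast growth at or above a set limit in either of two repeat tests at 20 µM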;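 note: tim10-1 mutant grown at permissive 25 °C to find synthetic lethal compounds; 0% = DMSO yeast wells and 100% = medium wells without yeast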
TIM10 conf – confirmation of TIM10 yeast growth inhibitors; 4,600 tested, 63% active; shares compounds with TIM10 inh; S. cerevisiae tim10 strain growth, BacTiter-Glo luminescence, 24 h; inhibition, % at 10 µM;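 active = inhibition of yeast growth at or above a set limit in either of two replicates at 10 µM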;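 note: this counterscreen used the strain with wild-type TIM10; 0% = yeast with DMSO and 100% = medium wells lacking yeast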
tim23-1 conf – confirmation of tim23-1 mutant yeast growth inhibitors; shares compounds with tim23-1 inh; S. cerevisiae tim23-1 growth, BacTiter-Glo luminescence, 24 h; inhibition, % at 20 µM; 4,400 tested, 83% active;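 active = inhibition above about 39% in either of two replicate wells at 20 µM, limit read from the data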;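 note: temperature-sensitive tim23-1 mutant grown at 25 °C; 0% = DMSO wells with yeast and 100% = medium wells without yeast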
* hit, by the source's call; i = inactive; / = not tested or not shown. Only some compounds are listed: those with a hit (about 4.4% of all), similar ones and a draw of the others.

SMILES | tim23-1 inh | Mot1-301 SUMO | tim10-1 inh | PfHsp90 set2 | TIM10 inh | tim10-1 confirm | TIM10 conf | tim23-1 conf
S=C(c1cn(CCOc2cccc3ccccc23)c2ccccc12)N1CCCC1 | 11 | -12 | 6 | -26 | 21 | / | / | /
COc1ccc(C(=O)CC(SCC(NC(C)=O)C(=O)O)c2ccc(Cl)cc2)cc1OC (stereo unspecified) | 35 | 2 | 13 | -5 | 20 | / | / | /
N#C/C(=C\c1c(Cl)cccc1Cl)c1nc2ccccc2o1 | 62* | 495 | 73* | -45 | 40* | 75* | -15 | 74*
O=C1c2cccc3cc([N+](=O)[O-])cc(c23)C(=O)N1CC1CCCO1 (stereo unspecified) | 52* | -18 | 41* | 29 | 15 | 23 | / | 44*
S=C(NNc1ccc2ccccc2c1)NC1CCCCC1 | 52* | -5 | 49* | -39 | 51* | 53* | 56* | 52*
CCc1cccc2sc(N(CCCN3CCOCC3)C(=O)CS(=O)(=O)c3ccccc3)nc12 | 30 | 25 | 21 | -14 | 21 | / | / | /
N/C(=C\C(=O)c1cc(Cl)ccc1O)C(Cl)(Cl)Cl | 73* | 80 | 40* | -22 | 42* | 48* | 31 | 37
O=C1/C(=C\c2ccncc2)CCc2ccccc21 | 72* | 112 | 65* | 22 | 60* | 62* | 62* | 39
Cc1ccc(CSc2nc3ccccc3cc2C=O)cc1 | 69* | -21 | 48* | -31 | 25 | 47* | / | 57*
CCOC(=O)C1CCN(C2=NC(=O)/C(=C/c3ccc(Cl)cc3)S2)CC1 | 50* | -3 | 49* | -50 | 32 | 32* | / | 44*
S=C(NCC1CCCO1)N1CCN(c2nc(-c3ccc(Cl)cc3)cs2)CC1 (stereo unspecified) | 50* | 103 | 51* | -46 | 40* | 39* | 43* | 52*
CN1/C(=C\C(=O)Nc2ccc(Cl)cc2)C(C)(C)c2ccccc21 | 68* | 1 | 52* | 37 | 59* | 62* | 54* | 78*
O=C(c1cnn(C(=O)COc2ccccc2F)c1)c1cc(F)ccc1O | 24 | 96 | 10 | 5 | 23 | / | / | /
CCOc1ccc(S(=O)(=O)N2CCC(C(=O)NCc3ccccn3)CC2)cc1C | -1 | 59 | 0 | -7 | -16 | / | / | /
Cc1ccccc1-c1nc(CN2CCC(C(=O)NCCCN3CCCC3)CC2)c(C)o1 | -16 | -1 | 11 | / | -6 | / | / | /
COc1cccc(CN2CC(C(=O)N3CCOCC3)CCC2=O)c1 (stereo unspecified) | 0 | 10 | -8 | 7 | 19 | / | / | /
O=C(CC(=O)c1c(F)cccc1Cl)c1ccccc1O | 63* | 14 | 52* | -65 | 8 | 14 | / | 64*
COc1ccc(-c2[nH]n(-c3ccc([N+](=O)[O-])cc3)c(=O)c2C=NCC2CCCO2)cc1 (stereo unspecified) | 15 | 11 | 28 | 25 | 19 | / | / | /
Cn1nnnc1N=N/C(=N/Nc1ccccc1)c1ccccc1 | 75* | 23 | 55* | 97* | 69* | 26 | 70* | 60*
COc1ccc(-c2cn3c(C)c(C(=O)N4CCN(c5ccc(F)cc5)CC4)sc3n2)cc1 | 8 | -2 | 8 | 33 | 6 | / | / | /
CC1CCN(S(=O)(=O)c2ccc(Cl)cc2)CC1 | 55* | 10 | 40* | -2 | 42* | 36* | 16 | 40*
CCOc1ccc(NC(=O)c2ccccc2O)cc1 | 38 | / | -5 | 31 | -29 | / | / | /
NC(=O)SCC(=O)Nc1ccc(Cl)c(Cl)c1 | 80* | i | 71* | -1 | -27 | 31* | / | 76*
O=C(CCSc1ccc(Br)cc1)c1ccc(O)cc1 | 62* | 23 | 50* | 97* | 17 | 49* | / | 74*
Cc1nn2c(-c3ccncc3)nnc2c2ccccc12 | 52* | -6 | 57* | -59 | 76* | 65* | 74* | 43*
SMILES | tim23-1 inh | Mot1-301 SUMO | tim10-1 inh | PfHsp90 set2 | TIM10 inh | tim10-1 confirm | TIM10 conf | tim23-1 conf
Cc1c(C(=O)N(Cc2cccc(Br)c2)C2CCS(=O)(=O)C2)oc2ccc(F)cc12 (stereo unspecified) | 22 | -1 | 37 | -10 | 6 | / | / | /
COC(=O)c1cncn1Cc1ccccc1 | / | / | / | 14 | / | / | / | /
Cn1c(CNc2ccc(Cl)cc2)nc2ccccc21 | 21 | 448 | 14 | -4 | -7 | / | / | /
O=Cc1cc2ccccc2nc1SCc1ccc(Cl)cc1 | 78* | 217 | 64* | / | 50* | 55* | 63* | 64*
NC(=N\N=CCc1ccccc1)/C(N)=N/N=CCc1ccccc1 | / | / | / | -13 | / | / | / | /
COc1ccc(Cl)cc1C(=O)Nc1ccncc1 | 22 | -13 | 7 | -6 | 4 | / | / | /
Cc1ccc(NC(=O)C(C)OC(=O)Cn2cnc3ccccc3c2=O)cc1 (stereo unspecified) | -11 | -11 | -27 | 6 | 2 | / | / | /
CN(C(=O)c1cccc(NC(=O)Cc2cccc(NC(=O)C3CCCN(C(=O)C4CCCC4)C3)c2)c1)C1CC1 (stereo unspecified) | / | / | / | 2 | / | / | / | /
Fc1ccccc1OCCCCN1CCCCC1 | 12 | 57 | -3 | 5 | -21 | / | / | /
NC(=S)N/N=C/c1ccccc1OCCSc1ccc(Cl)cc1 | 54* | -5 | 43* | -29 | 57* | 32* | 3 | 34
COc1ccc(/C=N/NC(=O)c2nn(C)cc2Br)cc1CSCc1ccco1 | 52* | 13 | 44* | -11 | 26 | 20 | / | 47*
Cc1ccc(-c2cn(-c3ccccc3)c(=S)[nH]2)cc1C | 52* | -3 | 47* | -4 | 48* | 21 | 42* | 49*
O=[N+]([O-])c1nn(-c2ccc(Cl)cc2)n(O)c1=NCc1ccncc1 | 32 | 117 | 25 | -2 | 27 | / | / | /
Cc1ccc(/C(N)=N/OC(=O)CCC2CCCCC2)cc1 | 77* | 4 | 60* | / | 83* | 44* | 82* | 71*
COc1ccc(OC)c(C2C(C#N)=C(N)Oc3c2c(C)nn3-c2cccc(Cl)c2)c1 (stereo unspecified) | 51* | 8 | 46* | / | 44* | 29 | 15 | 50*
CC1CCc2[nH]c3ccc(C(=O)N4CCCC(C(F)(F)F)C4)cc3c2C1 (stereo unspecified) | 68* | -23 | 42* | / | 25 | 30 | / | 55*
